Assay outcomes from PubChem.
D1 PAM = enhances dopamine response at the human D1 receptor | HEK293 TREx D1 cells, calcium flux, dopamine EC20 potentiation | potentiation, % at 10 µM | hit rate 0.036% among 360,000 | AID 504651; in the data active = potentiation above about 30%
D3 ag = activates the human D3 dopamine receptor; P35462; D3R DiscoveRx beta-arrestin cells, luminescence, 90 min; max activation, %; hit rate 0.58% among 410,000; AID 652048; in the data active = max activation above about 30%
Target sequence (P35462 whole entry, looked up): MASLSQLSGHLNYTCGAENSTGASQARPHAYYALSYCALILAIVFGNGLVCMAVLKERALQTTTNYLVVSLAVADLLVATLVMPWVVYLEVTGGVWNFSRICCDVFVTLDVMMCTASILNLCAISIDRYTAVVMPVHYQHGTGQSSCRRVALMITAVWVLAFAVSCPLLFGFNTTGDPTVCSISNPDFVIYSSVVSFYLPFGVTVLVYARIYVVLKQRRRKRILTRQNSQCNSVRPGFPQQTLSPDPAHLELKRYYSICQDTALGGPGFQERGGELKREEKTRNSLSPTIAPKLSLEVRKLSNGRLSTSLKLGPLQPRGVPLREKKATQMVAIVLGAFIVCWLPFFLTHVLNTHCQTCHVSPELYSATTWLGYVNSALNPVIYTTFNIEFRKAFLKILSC
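Agonist mode: compounds and dopamine controls were applied to plated cells for 90 min at 37 degrees C after an overnight attachment at 1500 cells/well. Luminescent read-out followed 30 - 60 minutes at room temperature with DiscoveRx detection reagent.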
DRD3 antagonist = antagonists of human D3 dopamine receptor; hit rate 2.5% among 360,000; max response, negative = inhibition, %; P35462; D3R cells, DiscoveRx beta-arrestin luminescence, antagonist mode; hits give low values; in the data active = max response below about -50%; inconclusive = no clear call, values can overlap the other calls
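Cells plated overnight at 1500 cells/well, then exposed to library compounds with dopamine controls for 90 minutes at 37 degrees C. DiscoveRx reagent added for 30–60 minutes at room temperature; luminescence read, quantitative HTS format.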
D1 agonist = human D1 receptor agonism | P21728 | HEK293 T-REx D1 cells, calcium flux, agonist mode | activation, % at 2 µM | hit rate 1% among 360,000; in the data active = activation above about 30%
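Inducible HEK293 T-REx D1 cells, force-coupled to calcium signalling, were plated at 4000 cells/well with tetracycline and held overnight at 30 C. After no-wash calcium dye loading, compound-evoked calcium rise over 180 s flagged agonists.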
D1 antagonist = blocks dopamine activation of the human D1 receptor. P21728. HEK293 TREx D1 cells, calcium flux, dopamine EC80; hits give low values. activity change, negative = inhibition, % at 10 µM. hit rate 3.2% among 360,000; in the data active = activity change below about -30%
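Kinetic fluorescence of a calcium dye serves as the read-out. D1-expressing Hek293 Trex cells, induced overnight at 30 C, are exposed to compound for 180 s before an EC80 dopamine addition, then read 180 s further.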
Numbers stand for hits. In the library only some 6.1% were active in any assay of this set; here they are far more common.

For COc1cccc(-c2oc3ccc(C)cc3c(=O)c2O)c1 the results were D1 PAM inactive, D3 ag inactive, D1 agonist 61.4 and D1 antagonist inactive.
`Cc1ccc(CNc2ccc3cc(S(=O)(=O)N4CCCCC4)ccc3n2)cc1` gave D1 PAM inactive, D3 ag inactive, D1 agonist inactive and D1 antagonist inactive.
`O=C(O)c1ccccc1NS(=O)(=O)c1ccc2c(c1)OCCO2` gave D1 PAM inactive, D3 ag inactive, DRD3 antagonist inactive, D1 agonist inactive and D1 antagonist inactive.
CCOC(=O)c1cc(OC)c2cccc(CN3CCCC(C)(C(=O)NCCOC)C3)c2c1 (stereo unspecified) was read as D3 ag inactive and DRD3 antagonist inactive.
For COc1ccc(NC(=O)NNC(=O)COc2ccc3ccccc3c2)cc1OC the results were D1 PAM inactive, D3 ag inactive, DRD3 antagonist inactive, D1 agonist inactive and D1 antagonist -48.7.
Screening N#Cc1cc(S(=O)(=O)c2ccc(Cl)cc2)c(N)[nH]c1=O returned D1 PAM inactive, D3 ag inactive, DRD3 antagonist inactive, D1 agonist inactive and D1 antagonist -45.
`NC(=O)c1ccc(Oc2ccc3ccc(=O)oc3c2)c([N+](=O)[O-])c1` gave D1 PAM inactive, D3 ag inactive, DRD3 antagonist inactive, D1 agonist inactive and D1 antagonist inactive.
`Cc1ccc(NC(=O)CN2C(=O)c3cccnc3Sc3ccccc32)cc1C` gave D1 PAM inactive, D3 ag inactive, D1 agonist inactive and D1 antagonist inactive.
COc1cccc(C(=O)Nc2c(C(=O)c3ccc(F)cc3)oc3ccccc23)c1 was read as D1 PAM inactive, D3 ag inactive, D1 agonist inactive and D1 antagonist inactive.
c1ccc(COc2ccc(OCCCN3CCCCC3)cc2)cc1 was read as D1 PAM inactive, D3 ag inactive, DRD3 antagonist -80, D1 agonist inactive and D1 antagonist inactive.
For COCCCN(C(=S)Nc1cc(Cl)cc(Cl)c1)C(C)c1ccncc1 (stereo unspecified) the results were D1 PAM inactive, D3 ag inactive, DRD3 antagonist inactive, D1 agonist inactive and D1 antagonist -53.1.
C/C(=N\Nc1ccc(C(=O)O)cc1)c1ccc(Cl)s1 was read as D1 PAM inactive, D3 ag inactive, DRD3 antagonist inactive, D1 agonist 50.1 and D1 antagonist inactive.
For COC(C[C@H]1O[C@@H]1C(=O)COCc1ccccc1)OC the results were D3 ag 32 and DRD3 antagonist inactive.
O=C(OCCOc1cccc(Cl)c1)c1ccc(F)c(S(=O)(=O)N2CCOCC2)c1 was read as D1 PAM inactive, D3 ag inactive, DRD3 antagonist inactive, D1 agonist inactive and D1 antagonist inactive.
`CCOC(=O)c1cccc(NC(=O)CSc2cc(=O)n(C)c3ccccc23)c1` gave D1 PAM inactive, D3 ag inactive, D1 agonist inactive and D1 antagonist inactive.
Screening CN(Cc1ccccc1O)CC1CCCN(CCc2ccc(Cl)cc2)C1 (stereo unspecified) returned D1 PAM inactive, D3 ag inactive, DRD3 antagonist -54.6, D1 agonist inactive and D1 antagonist inactive.
For COc1ccc(N2CCN(c3oc(/C=C/c4ccccc4OC)nc3C#N)CC2)cc1 the results were D1 PAM inactive, D3 ag inactive, D1 agonist inactive and D1 antagonist inactive.
Screening CCOC(=O)C1CCCN(S(=O)(=O)Cc2ccccc2)C1 (stereo unspecified) returned D1 PAM inactive, D3 ag inactive, DRD3 antagonist inactive, D1 agonist inactive and D1 antagonist -64.
For O=C1NC2=C(C(=O)CCC2)C(c2ccccc2Cl)N1 (stereo unspecified) the results were D1 PAM inactive, D3 ag inactive, DRD3 antagonist inactive, D1 agonist inactive and D1 antagonist inactive.
`O=C(COc1ncnc2ccccc12)NCCc1ccccc1` gave D1 PAM inactive, D3 ag inactive, DRD3 antagonist inactive, D1 agonist inactive and D1 antagonist -44.
For COc1cccc(NC(=O)CSc2nccn2Cc2ccc3c(c2)OCO3)c1 the results were D1 PAM inactive, D3 ag inactive, D1 agonist inactive and D1 antagonist inactive.
For COc1ccc(CCNC(=O)Cc2c(C)c3cc4c(C(C)(C)C)coc4c(C)c3oc2=O)cc1OC the results were D1 PAM inactive, D3 ag inactive, D1 agonist inactive and D1 antagonist inactive.
Screening COC(=O)c1sc(-c2ccccc2)cc1NC(=O)Nc1ccc(F)cc1 returned D1 PAM inactive, D3 ag inactive, D1 agonist inactive and D1 antagonist inactive.
`O=C(O)c1cc(O)c2c(c1)[C@@H]([C@H]1c3cc(C(=O)O)cc(O)c3C(=O)c3c(O[C@@H]4O[C@H](CO)[C@@H](O)[C@H](O)[C@H]4O)cccc31)c1cccc(O[C@@H]3O[C@H](CO)[C@@H](O)[C@H](O)[C@H]3O)c1C2=O` gave D3 ag inactive and DRD3 antagonist -50.
For Cc1ccc(S(=O)(=O)Nc2ccc3nc(C)sc3c2)cc1 the results were D1 PAM inactive, D3 ag inactive, DRD3 antagonist inactive, D1 agonist inactive and D1 antagonist -34.
For N#Cc1c(C(F)(F)F)cc(-c2cccs2)nc1SCC(=O)Nc1ccccc1F the results were D1 PAM inactive, D3 ag inactive, D1 agonist inactive and D1 antagonist inactive.
`CC(C)C(NC(=O)c1ccccc1F)C(=O)NCc1ccccc1` (stereo unspecified) gave D1 PAM inactive, D3 ag inactive, DRD3 antagonist inactive, D1 agonist inactive and D1 antagonist -57.
O=c1oc2ccccc2nc1/C=C(O)/C=C/c1ccc(F)cc1 was read as D1 PAM inactive, D3 ag inactive, DRD3 antagonist inactive, D1 agonist inactive and D1 antagonist inactive.
`COc1cccc(C(c2nnnn2CC2CCCO2)N2CCN(C(=O)c3ccco3)CC2)c1OC` (stereo unspecified) gave D1 PAM inactive, D3 ag inactive, DRD3 antagonist inactive, D1 agonist inactive and D1 antagonist -38.1.
Screening COc1cc2ccccc2cc1C(=O)Nc1ccc(N2CCN(C)CC2)cc1 returned D1 PAM inactive, D3 ag inactive, DRD3 antagonist inconclusive, D1 agonist inactive and D1 antagonist -61.
For CC(=O)Oc1cc(C)c(OC(C)=O)c2ccccc12 the results were D3 ag inactive.
CCC(C)(CC(=O)O)CC(=O)Nc1cc(C(F)(F)F)cc(C(F)(F)F)c1 (stereo unspecified) was read as D1 PAM inactive, D3 ag 32, DRD3 antagonist inactive, D1 agonist inactive and D1 antagonist inactive.
For O=C1c2ccccc2C(=O)N1OCCOCCOCCON1C(=O)c2ccccc2C1=O the results were D1 PAM inactive, D3 ag inactive, DRD3 antagonist inactive, D1 agonist inactive and D1 antagonist inactive.
Screening Cc1cc(C)cc(NC(=O)CCN2C(=O)c3ccccc3Sc3ncccc32)c1 returned D1 PAM inactive, D3 ag inactive, D1 agonist inactive and D1 antagonist inactive.
For c1ccc2c(C[C@@H]3CNCCN3CC3CCCCC3)cccc2c1 the results were D1 PAM inactive, D3 ag inactive, DRD3 antagonist inactive, D1 agonist 116 and D1 antagonist inactive.
Cc1c(NC(=O)CSc2nnnn2-c2ccc(F)cc2)c(=O)n(-c2ccccc2)n1C was read as D1 PAM inactive, D3 ag inactive, DRD3 antagonist inactive, D1 agonist inactive and D1 antagonist inactive.
Screening COc1ccc([C@H]2CC(=O)C=C(c3cccc4c3sc3ccccc34)C2)cc1OC returned D1 PAM inactive, D3 ag inactive, DRD3 antagonist inactive, D1 agonist inactive and D1 antagonist -36.4.
`CCOC(=O)c1nnn(C(CC)C(=O)Nc2ccc(F)cc2)c1C(=O)OCC` (stereo unspecified) gave D1 PAM inactive, D3 ag inactive, D1 agonist inactive and D1 antagonist inactive.
